Source: PubChem BioAssay AID1159580 (chemical genetic matrix, 2015)
“And” between values parts separate entries of the source, which are not always exact repeats. Identical values can stand only once. Hit rate of the full screen: of about 5,500 compounds, about 2,000 (36%) were called active. Roughly 18% stayed inconclusive and do not appear here. Rule as the data show it: active = normalized growth mostly below about 0.91 (no sharp cut-off); inconclusive = no clear call, values can overlap the other calls; inactive = mostly above about 0.92. The list shows a part of the results.

Assay: chemical genetic growth profiling, strain panel (AID 1159580);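 also: tested at 20 µM; growth read once vehicle control cultures reached saturation at 30 °C; 1 = growth at the plate median or of vehicle wells; lower values mean less growth of the strain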
Conditions: S. cerevisiae deletion strains, growth OD

Measured: normalized growth

CCC1(CC)C(=O)C=CNC1=O
inactive: locus YAL021C, strain ccr4, stronger effect = lower value 0.998 | locus YAL026C, strain drs2, stronger effect = lower value 0.996 | locus YAL030W, strain snc1, stronger effect = lower value 1 | locus YBL061C, strain skt5, stronger effect = lower value 1.01 | locus YBR009C, strain hhf1, stronger effect = lower value 1.02 | locus YBR021W, strain FUR4, stronger effect = lower value 1.02 | locus YBR023C, strain chs3, stronger effect = lower value 0.994 | locus YBR171W, strain sec66, stronger effect = lower value 0.985 | locus YBR229C, strain ROT2, stronger effect = lower value 1.01 | locus YBR231C, strain swc5, stronger effect = lower value 0.997 | locus YBR279W, strain paf1, stronger effect = lower value 1 | locus YCL011C, strain gbp2, stronger effect = lower value 0.992 | locus YCL016C, strain dcc1, stronger effect = lower value 0.998 | locus YCL029C, strain bik1, stronger effect = lower value 1.01 | locus YCL061C, strain MRC1, stronger effect = lower value 0.999 | locus YCL069W, strain vba3, stronger effect = lower value 0.993 | locus YCR088W, strain abp1, stronger effect = lower value 0.986 | locus YDL005C, strain med2, stronger effect = lower value 0.999 | locus YDL035C, strain GPR1, stronger effect = lower value 1.02 | locus YDL040C, strain nat1, stronger effect = lower value 0.999 | locus YDL074C, strain BRE1, stronger effect = lower value 0.977 | locus YDL101C, strain DUN1, stronger effect = lower value 1 | locus YDL134C, strain PPH21, stronger effect = lower value 1.03 | locus YDL185W, strain tfp1, stronger effect = lower value 1.02 | locus YDL192W, strain arf1, stronger effect = lower value 1.01 | locus YDR001C, strain nth1, stronger effect = lower value 0.997 | locus YDR069C, strain doa4, stronger effect = lower value 1.02 | locus YDR101C, strain arx1, stronger effect = lower value 0.988 | locus YDR137W, strain rgp1, stronger effect = lower value 1.03 | locus YDR159W, strain sac3, stronger effect = lower value 1.02 | locus YDR162C, strain NBP2, stronger effect = lower value 1.02 | locus YDR195W, strain ref2 0.985 | locus YDR297W, strain sur2, stronger effect = lower value 0.995 | locus YDR318W, strain mcm21, stronger effect = lower value 1.01 | locus YDR334W, strain swr1, stronger effect = lower value 0.959 | locus YDR335W, strain msn5, stronger effect = lower value 0.997 | locus YDR388W, stronger effect = lower value 1.01 | locus YDR392W, strain spt3, stronger effect = lower value 0.945 | locus YDR502C, strain sam2, stronger effect = lower value 0.995 | locus YEL003W, strain gim4, stronger effect = lower value 0.994 | locus YEL037C, strain rad23, stronger effect = lower value 0.991 | locus YEL061C, strain CIN8 (second series), stronger effect = lower value 0.992 | locus YEL061C, strain CIN8, stronger effect = lower value 1 | locus YER015W, strain faa2, stronger effect = lower value 1 | locus YER016W, strain bim1, stronger effect = lower value 0.999 | locus YER110C, stronger effect = lower value 1.03 | locus YER111C, strain swi4, stronger effect = lower value 1.01 | locus YER155C, strain BEM2 (second series), stronger effect = lower value 0.992 | locus YER155C, strain BEM2, stronger effect = lower value 1 | locus YER167W, strain BCK2, stronger effect = lower value 1.02 | locus YFR010W, strain ubp6, stronger effect = lower value 0.985 | locus YGL078C, strain dbp3, stronger effect = lower value 1.02 | locus YGL086W, strain mad1, stronger effect = lower value 0.99 | locus YGL167C, strain pmr1, stronger effect = lower value 1 | locus YGL173C, strain kem1, stronger effect = lower value 1.01 | locus YGL227W, strain vid30, stronger effect = lower value 1 | locus YGL240W, strain doc1, stronger effect = lower value 1.02 | locus YGL248W, strain PDE1, stronger effect = lower value 0.987 | locus YGL253W, strain hxk2, stronger effect = lower value 0.985 | locus YGR078C, strain PAC10, stronger effect = lower value 0.97 | locus YGR135W, strain pre9, stronger effect = lower value 1.05 | locus YGR252W, strain gcn5, stronger effect = lower value 0.996 | locus YHR013C, strain ard1, stronger effect = lower value 1.03 | locus YHR027C, strain rpn1, stronger effect = lower value 0.982 | locus YHR030C, strain SLT2, stronger effect = lower value 1.01 and 1 | locus YHR079C, strain IRE1 (second series), stronger effect = lower value 1.01 | locus YHR079C, strain IRE1, stronger effect = lower value 1.01 | locus YHR094C, strain hxt1, stronger effect = lower value 1.02 | locus YHR129C, strain ARP1, stronger effect = lower value 1.01 | locus YHR142W, strain chs7, stronger effect = lower value 0.964 | locus YHR200W, strain rpn10, stronger effect = lower value 1.01 | locus YIL066C, strain RNR3, stronger effect = lower value 0.996 | locus YIL073C, strain SPO22, stronger effect = lower value 1.07 | locus YIL125W, strain kgd1, stronger effect = lower value 0.999 | locus YIR030C, strain dcg1, stronger effect = lower value 1.01 | locus YJL092W, strain hpr5, stronger effect = lower value 0.992 | locus YJL095W, strain BCK1 (second series), stronger effect = lower value 0.996 | locus YJL095W, strain BCK1, stronger effect = lower value 0.976 and 1.01 | locus YJL115W, strain asf1, stronger effect = lower value 0.973 | locus YJL129C, strain trk1, stronger effect = lower value 0.993 | locus YJL134W, strain LCB3, stronger effect = lower value 1 | locus YJL154C, strain vps35, stronger effect = lower value 0.983 | locus YJL164C, strain tpk1, stronger effect = lower value 1.01 | locus YJL166W, strain qcr8, stronger effect = lower value 1 | locus YJL168C, strain set2, stronger effect = lower value 1 | locus YJL187C, strain SWE1 (second series), stronger effect = lower value 0.982 | locus YJL187C, strain SWE1, stronger effect = lower value 1.01 | locus YJR043C, strain POL32, stronger effect = lower value 0.994
